HT1080 IDH1KD tx: qHTS for induction of synthetic lethality in tumor cells producing 2HG: qHTS for the HT-1080-IDH1KD cell line; AID 686971, 2013; HT-1080 IDH1 knockdown viability, ATP luminescence, 48 h; Potency, µM (doses to about 46.1 µM), for inactives: at the top dose activity, negative = toxicity, most hits filed as cytotoxic; actives 2% (n = 360,000);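 also: 0% = DMSO wells and -100% = cell-free medium wells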
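Assay cells: HT-1080 with IDH1 knockdown, 750 per well, RPMI/5% FBS. Exposure: 48 h at 37 °C following 2 h pre-incubation. Read: CellTiter-Glo luminescence; fitted concentration-response, curve class assigned.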
TDP1 cell noCPT: qHTS for Inhibitors of human tyrosyl-DNA phosphodiesterase 1 (TDP1): qHTS in cells in absence of CPT; AID 686978, 2013; Potency, µM (titrated, usually from 46.2 µM), for the others: top-dose activity change, negative = growth inhibition, usual class: inhibitors; actives 15% (n = 420,000); DT40 Tdp1-/- hTDP1 cells, no CPT, ATP luminescence, 48 h; also: % is scaled to controls: 0 for no effect and ±100 for the full control effect; nearly all actives have a fitted effect of over 55% in size
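No-CPT arm: Tdp1-/-;hTDP1 DT40 cells (400/well) plus compounds, incubated ≥48 hr at 37 °C. Readout CellTiter-Glo luminescence.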
TDP1 cell CPT: qHTS for Inhibitors of human tyrosyl-DNA phosphodiesterase 1 (TDP1): qHTS in cells in presence of CPT | chicken DT40 Tdp1-/-;hTDP1 cells + 20 nM CPT, ATP luminescence, 48 h | actives 12% (n = 420,000) | Potency, µM (doses to about 46.2 µM), for the others: at the highest dose activity change, negative = growth inhibition, usual class: inhibitors | AID 686979, 2013; also: % is scaled to controls: 0 for no effect and ±100 for the full control effect; nearly all actives have a fitted effect of over 55% in size
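Cell growth measured by CellTiter-Glo luminescence after a minimum 48 h, 37 C compound exposure with 20 nM CPT in Tdp1-knockout DT40 cells stably expressing hTDP1, seeded 400/well; qHTS titration format.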
HT1080-NT tox: qHTS for induction of synthetic lethality in tumor cells producing 2HG: qHTS for the HT-1080-NT fibrosarcoma cell line. actives 1.6% (n = 360,000). HT-1080-NT fibrosarcoma viability, CellTiter-Glo ATP luminescence, 48 h. Potency, µM (series often up to 46.1 µM), for the others: at the highest dose activity, negative = less viability, most hits filed as cytotoxic;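 also: NT is the 2HG producing partner of a matched IDH1 knockdown line; 0% = DMSO-treated cells and -100% = media-only wells without cells; nearly all actives have a fitted effect of over 55% in size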
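HT-1080-NT; 750 cells/well; 5% FBS RPMI; 48 h compound, 37 degrees C; CellTiter-Glo luminescence; curve fitting and curve-class assignment.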
TGFb inhibitor: qHTS for Inhibitors of TGF-b; AID 588855, 2011; HepG2 CAGA-GFP TGF-b/SMAD3 reporter, GFP fluorescence, 18 h; TGF-beta stimulated, 500 pg/mL final; Potency, µM (series often up to 46.1 µM), without a hit: top-dose activity, negative = inhibition, usual class: inhibitors; actives 1.2% (n = 410,000); also: % is scaled to controls: 0 for no effect and ±100 for the full control effect; nearly all actives have a fitted effect of over 65% in size
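Cell-based qHTS in HEPG2 carrying a CAGA-GFP Smad reporter; compounds added before 500 pg/mL final TGF-beta, 18 h incubation at 37 degrees C, GFP fluorescence quantified per cell by imaging cytometry.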
HepG2 viability: qHTS for Inhibitors of TGF-b: Cytotox Counterscreen | HepG2 CAGA-GFP viability, ATP luminescence, 18 h | Potency, µM (titrated, usually from 46.1 µM), without a hit: at the top dose activity change, negative = cytotoxicity, most hits filed as cytotoxic | actives 0.76% (n = 410,000) | AID 588856, 2011
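CellTiter-Glo luminescence gave cytotoxicity after 18 hours at 37 degrees C. The cells were HepG2 CAGA-GFP in 1% FBS DMEM, stimulated with 500 pg/mL TGF-beta after compound addition. %Activity was normalised to no-cell wells (complete cell-killing) and DMSO (no toxicity), and curves were fitted and classified.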
Starred values were filed as active, the others as inactive; ? = inconclusive; · = no result shown; ! = repeats disagree; [ ] = dose if it differs, or a comment. Only some compounds are listed: those with a hit (about 17% of all), similar ones and a draw of the others. Calls follow the shape of the dose curve; as a rule, active = well fitted curve in the direction sought with a large enough effect; inconclusive = small, poorly fitted or top-dose-only effect, or another doubt; inactive = no such curve, though single readings can be large; an effect the other way counts as inactive or inconclusive. Potency is read from the fitted curve at half-maximal effect.

SMILES | HT1080 IDH1KD tx | TDP1 cell noCPT | TDP1 cell CPT | HT1080-NT tox | TGFb inhibitor | HepG2 viability
CC(NC(=O)NC1CCCCC1)C(c1cccs1)N1CCN(c2ccccc2)CC1 (stereo not drawn) | -10% | 21µM* | ? | -27% | 5% | -20%
CCCCC(=O)NC(c1ccccc1Cl)c1c(O)ccc2ccccc12 (stereo not drawn) | ? | ? | ? | ? | ? | -14%
CCN=C1S/C(=C\c2cn(CC)c3ccccc23)C(=O)N1CC | -17% | 10µM* | 23µM* | -18% | ? | -18%
O=C(c1ccc(N2CN(C(=O)c3ccco3)c3nc4ccccc4nc32)cc1)N1CCOCC1 | 3%[9.24 µM] | 23µM* | 13µM* | ? | 2% | -36%
O=C(C[n+]1c(Cl)cc(Cl)c2ccccc21)c1ccccc1 | · | 6.3µM* | 4.5µM* | · | -19% | -21%
COc1ccc(-c2nc(S(=O)(=O)c3ccc(Cl)cc3)c(NCc3ccccc3)o2)cc1 | · | ? | 16µM* | · | -1% | -2%
CCN(CC)C(=O)C1=C(C)N(Cc2ccc(F)cc2)C(=O)C(CC(=O)NCC2CCCCC2)C1 (stereo not drawn) | -11% | 21µM* | ? | -11% | -19% | -16%
O=c1[nH]c2cc3c(cc2cc1CN(Cc1cccs1)Cc1nnnn1Cc1ccco1)OCCO3 | 11% | 16µM* | 15µM* | 10% | -16% | -31%
O=C(COc1nsnc1N1CCOCC1)N/N=C/c1ccccc1O | 15µM* | 2.6µM* | 4.6µM* | ? | -11% | -54%
Cc1ccc(C)c(OCC(=O)Nc2ccc(S(=O)(=O)Nc3onc(C)c3C)cc2)c1C | · | -18% | -24% | · | -17% | -15%
CCN(CC)c1ccc(NC(=O)C2CC(=O)N(Cc3ccccc3)C2)cc1 (stereo not drawn) | -24% | 12µM* | ? | -1% | -18% | 6%
Cn1cccc1C(=O)N1CCC[C@@]2(CCN(C(=O)Nc3cccc(C#N)c3)C2)C1 | · | -16% | -5% | · | · | ·
C[C@H](CO)N1C[C@H](C)[C@@H](CN(C)S(=O)(=O)c2ccc(-n3cccn3)cc2)OCc2cn(nn2)CCCC1=O | -5% | -11% | -7% | -1% | 1% | -3%
Cc1ccc(S(=O)(=O)N2CCN(c3nc(-c4ccncc4)nc4ccccc34)CC2)cc1 | -28% | 11µM* | -16% | -11% | · | ·
COc1ccc2cc(CCNS(=O)(=O)c3ccc(C)cc3)c(=O)[nH]c2c1 | · | 9.2µM* | -22% | · | 0% | -11%
COC(=O)c1ccc(COc2ccccc2/C=C/C(=O)c2ccc(OCC(=O)O)cc2)cc1 | ? | ? | ? | ? | ? | -21%
Cc1ccc(C(=O)N/N=C/c2ccoc2)cc1C | -1% | 18% | 6% | -9% | -1% | -3%
COc1ccc(-c2nnc(Nc3ccc(OCC(N)=O)cc3)c3ccccc23)cc1 | · | ? | -26% | · | -11% | -21%
CCCC(=O)c1ccc(N2CCN(C(=O)c3ccccc3Br)CC2)c(F)c1 | -12% | 13µM* | 18µM* | -21% | -5% | -23%
CCCn1c(=O)c2sccc2n2c(CCCC(=O)NCC3CCCO3)nnc12 (stereo not drawn) | 1% | 16% | -9% | -3% | 1% | 5%
CCn1c(C)nc2cc(NS(=O)(=O)c3ccccc3)cc(C(=O)N3C[C@@H](C)O[C@@H](C)C3)c21 | · | -15% | -3% | · | · | ·
CCC1C(=O)Nc2nc(-c3ccccc3)c(-c3ccccc3)n2N=C1C (stereo not drawn) | -1%[9.24 µM] | 23µM* | 21µM* | -1% | 0% | -23%
CCc1nc2ccc(C(=O)NCc3ccc(OC)cc3)cn2c1N(CC)CCOC | -7% | ? | 15µM* | 4% | -18% | 4%
COc1cc2c(C(=O)OCCN(C)C)c(CSc3ccccc3)n(C)c2cc1Br | 17% | ? | ? | 14% | -1% | -22%
CC(C)n1c(=O)nc(-c2ccccc2)c2cc3c(cc21)OCO3 | 13% | ? | 2% | 5% | -10% | -12%
SMILES | HT1080 IDH1KD tx | TDP1 cell noCPT | TDP1 cell CPT | HT1080-NT tox | TGFb inhibitor | HepG2 viability
CN(N=Cc1cccc2cccnc12)c1ccc([N+](=O)[O-])cc1[N+](=O)[O-] | 9% | 0% | 10% | 14% | -9% | 4%
COc1cccc(N2CC(NS(=O)(=O)c3ccc4ccccc4c3)CC2=O)c1 (stereo not drawn) | -11% | 29µM* | -15% | -7% | -11% | -5%
CC1(C(=O)NS(=O)(=O)c2ccc(F)cc2F)CCN1C(=O)c1ccccc1CCc1ccccc1 (stereo not drawn) | -10% | ? | ? | -2% | -3% | -19%
CN(C)S(=O)(=O)c1cccc(NC(=O)COC(=O)c2ccc3ccccc3n2)c1 | -3% | 6% | 1% | -6% | -1% | -3%
CN1CCN(C(=O)C2=C[C@@H](c3ccc(C(F)(F)F)cc3)C[C@@H](OCc3ccc(CO)cc3)O2)CC1 | -19% | ? | ? | -4% | -2% | -53%
COc1cccc(CC2(CO)CCCN(Cc3cnn(-c4ccccc4)c3)C2)c1 (stereo not drawn) | -5% | 26µM* | ? | 0% | 1% | -26%
Cc1ccc(CN2CCC(CNC(=O)c3cc4ccc5cccnc5c4[nH]3)CC2)cc1 | · | 16µM* | 16µM* | · | ? | 13µM*
Cc1oc(S(=O)(=O)N2CCCCC2)cc1NC(=O)Nc1ccc(Cl)cc1 | -7% | 16µM* | 16µM* | -3% | ? | -28%
C#CCOCCOCCOCCNc1nc(N2CCN(C(=O)CCCCCCCCCCNC(=O)[C@@H](CCSC)n3cc(CCO)nn3)CC2)nc(N2CCN(C(=O)CCCCCCCCCCNC(=O)[C@H]([C@@H](C)CC)n3cc(CCCCCN)nn3)CC2)n1 | ? | 16µM* | ? | ? | ? | -101%
